The campaign covered roughly 39,000 compounds. About 1,500 (3.8%) were called active. The sample as a whole holds a higher share of actives than the screen did.

This assay relates to HSkMC (human skeletal muscle cells). Description: cytotoxicity call (relative viability < 0.9). The note with it: 10 µM.
`C[C@H](CO)N1C[C@H](C)[C@H](CN(C)C(=O)c2cnccn2)Oc2cc(Br)ccc2S1(=O)=O`: the cytotoxicity call was “inactive”. As for `C[C@H](CO)N1C[C@H](C)[C@@H](CN(C)Cc2ccc(C(F)(F)F)cc2)OCCCC[C@H](C)Oc2ccc(NC(=O)Nc3ccc4c(c3)OCO4)cc2C1=O`, the entry is “inactive”. With `C[C@@H](NC(=O)N(C)C[C@H]1OCc2ccccc2-c2c(n(C)c3ccccc23)C(=O)N([C@@H](C)CO)C[C@@H]1C)c1ccccc1` the entry was “inactive”. As to `C[C@@H]1CN([C@@H](C)CO)C(=O)c2cc(NC(=O)c3ccccc3)ccc2O[C@@H](C)CCCCO[C@H]1CN(C)CC1CCCCC1`, the cytotoxicity call was “inactive”.

As for `COc1ccc(NC(=O)Nc2ccc3c(c2)C(=O)N([C@@H](C)CO)C[C@H](C)[C@@H](CN(C)Cc2ccc(C(F)(F)F)cc2)OCCCC[C@@H](C)O3)cc1`, the cytotoxicity call was “inactive”. As for `C[C@H]1COC(=O)[C@H](NC(=O)OCC2c3ccccc3-c3ccccc32)CC=CC[C@@H](CC(=O)NCCO)C(=O)N1`, the entry is “inactive”. As for `C[C@@H]1CN([C@H](C)CO)C(=O)c2cccc(NC(=O)Nc3ccc(F)cc3)c2O[C@H]1CN(C)Cc1ccc(-c2ccccc2)cc1`, the entry is “inactive”. Take `C[C@@H]1CCCCO[C@H](CN(C)C(=O)Nc2cccc3ccccc23)[C@H](C)CN([C@H](C)CO)C(=O)c2cc(NS(=O)(=O)c3cn(C)cn3)ccc2O1`: the cytotoxicity call is “active”. As for `Cc1noc(C)c1NC(=O)Nc1ccc2c(c1)C(=O)N([C@@H](C)CO)C[C@H](C)[C@@H](CN(C)Cc1ccc(Cl)c(Cl)c1)OCCCC[C@@H](C)O2`, the entry is “inactive”; as for `C[C@H](CO)N1C[C@H](C)[C@H](CN(C)C(=O)NC2CCCCC2)Oc2c(NC(=O)Nc3cccc4ccccc34)cccc2C1=O`, “active”. With `Cc1cc(C(=O)Nc2cccc3c2O[C@H](CN(C)S(=O)(=O)c2ccc(F)cc2)[C@H](C)CN([C@H](C)CO)C3=O)n(C)n1` the entry was “inactive”; with `Cc1ccc(S(=O)(=O)N(C)C[C@@H]2Oc3cc(C#Cc4ccncc4)ccc3S(=O)(=O)N([C@@H](C)CO)C[C@@H]2C)cc1`, “inactive”; with `C[C@@H]1CN([C@H](C)CO)C(=O)c2cc(NC(=O)Cc3cn(C)c4ccccc34)ccc2O[C@H]1CN(C)C(=O)Nc1ccc(C(F)(F)F)cc1`, “inactive”. As for `C=CC[C@H](CC(=O)N(CCO)Cc1ccccc1)C(=O)N[C@H](COC(=O)[C@H](CC=C)NC(=O)OCC1c2ccccc2-c2ccccc21)C(C)(C)C`, the entry is “inactive”; as for `C[C@@H]1CN([C@@H](C)CO)C(=O)Cc2cc(NC(=O)Cn3cnnn3)ccc2O[C@@H]1CN(C)Cc1ccc(C(F)(F)F)cc1`, “inactive”; as for `C=CCC[C@@H](Cc1ccc(F)cc1)C(=O)O[C@@H](CNC(=O)[C@@H](CC=C)CC(=O)N(CCO)Cc1ccccc1)c1ccccc1`, “active”. Turning to `C[C@H]1CN([C@@H](C)CO)C(=O)c2cc(C#Cc3ccncc3)cnc2O[C@@H]1CN(C)S(=O)(=O)c1ccccc1F`, the cytotoxicity call was “inactive”. As for `O=C(NCC[C@@H]1CC[C@H](NS(=O)(=O)c2cccc(F)c2)[C@H](CO)O1)C1CC1`, the entry is “inactive”; as for `C[C@@H]1CN([C@@H](C)CO)C(=O)c2cc(NS(=O)(=O)c3ccc(F)cc3)ccc2O[C@@H]1CN(C)Cc1ccc(Cl)c(Cl)c1`, “inactive”.

With `C[C@@H]1CN([C@@H](C)CO)S(=O)(=O)c2ccc(C#Cc3ccccc3)cc2O[C@@H]1CN(C)C(=O)CN(C)C`, the cytotoxicity call was “inactive”. As for `C[C@@H]1CN([C@H](C)CO)C(=O)c2cccc(NC(=O)Nc3ccccc3)c2O[C@@H]1CN(C)Cc1ccc(C(=O)Nc2ccccc2N)cc1`, the entry is “inactive”; as for `COc1ccc(S(=O)(=O)Nc2ccc3c(c2)C(=O)N([C@H](C)CO)C[C@H](C)[C@@H](CN(C)Cc2ccc(C(=O)O)cc2)OCCCC[C@H](C)O3)cc1`, “inactive”; as for `C[C@@H]1CN([C@H](C)CO)C(=O)c2cc(NC(=O)Nc3ccc(C(F)(F)F)cc3)ccc2O[C@@H](C)CCCCO[C@H]1CN(C)Cc1ccc(Cl)c(Cl)c1`, “inactive”.

Regarding `CS(=O)(=O)O.CSc1ccc2c(c1)C(N1CCN(C)CC1)Cc1ccccc1S2` (stereo not given), the cytotoxicity call was “active”. Consider `COCC(=O)N1CC[C@]2(CC1)CN([C@@H](CO)c1[nH]c3cc(ccc3c12)OC)S(=O)(=O)C`, for which the cytotoxicity call is “inactive”. With `C[C@@H]1CN([C@@H](C)CO)S(=O)(=O)c2ccc(C#Cc3ccccc3F)cc2O[C@H]1CN(C)C(=O)c1ccc2c(c1)OCO2` the entry was “active”; with `C[C@@H]1CN([C@@H](C)CO)C(=O)c2cc(NC(=O)Nc3ccc4c(c3)OCO4)ccc2O[C@@H](C)CCCCO[C@@H]1CN(C)Cc1ccc(C(=O)O)cc1`, “inactive”.

As to `CCN1CCC[C@@H]1CN1CNC(=S)NC1`, the cytotoxicity call was “inactive”. With `Cc1ccc(S(=O)(=O)Nc2ccc3c(c2)C(=O)N([C@H](C)CO)C[C@@H](C)[C@H](CN(C)Cc2ccc(C(F)(F)F)cc2)OCCCC[C@H](C)O3)cc1` the entry was “active”; with `CCOC(=O)c1c(CN2CCN(c3ccccc3)CC2)n(C2CCCCC2)c2cc(Br)c(O)cc12`, “active”. As for `CC(C)CC#Cc1cnc2c(c1)C(=O)N([C@H](C)CO)C[C@@H](C)[C@H](CN(C)C(=O)CCN1CCCCC1)O2`, the entry is “inactive”. As for `Cc1noc(C)c1S(=O)(=O)Nc1ccc2c(c1)C(=O)N([C@@H](C)CO)C[C@H](C)[C@H](CN(C)Cc1ccccc1)O2`, the entry is “inactive”; as for `C/C=C/c1ccc2c(c1)O[C@@H](CN(C)S(=O)(=O)c1ccc(C)cc1)[C@@H](C)CN([C@@H](C)CO)S2(=O)=O`, “inactive”.

As for `C[C@@H]1CN([C@H](C)CO)C(=O)c2cccc(NC(=O)Nc3ccc(C(F)(F)F)cc3)c2O[C@@H]1CN(C)Cc1ccc2c(c1)OCO2`, the cytotoxicity call is “inactive”. As for `CC(=O)n1cc([C@H]2C=C(C(=O)NCc3ccccc3)O[C@@H](OCc3ccc(CO)cc3)C2)c2ccccc21`, the entry is “inactive”; as for `CO[C@@H]1CN(C)C(=O)c2cc(NC(=O)NC(C)C)ccc2OC[C@H](C)N(Cc2ccc(-c3ccccn3)cc2)C[C@@H]1C`, “inactive”. In the case of `C[C@@H]1CN([C@H](C)CO)C(=O)c2cc(NS(=O)(=O)c3ccccc3)ccc2O[C@@H]1CN(C)S(C)(=O)=O`, the cytotoxicity call was “inactive”. As for `Cc1ccc(S(=O)(=O)Nc2ccc3c(c2)C(=O)N([C@@H](C)CO)C[C@@H](C)[C@@H](CN(C)C(=O)Nc2ccc(C(F)(F)F)cc2)O3)cc1`, the entry is “inactive”; as for `C[C@@H]1CN([C@@H](C)CO)C(=O)c2cccc(NC(=O)Nc3ccccc3)c2O[C@H]1CN(C)Cc1ccc(C(F)(F)F)cc1`, “inactive”; as for `C[C@H](CO)N1C[C@H](C)[C@H](CN(C)S(=O)(=O)c2cn(C)cn2)Oc2ncc(C3=CCCC3)cc2C1=O`, “inactive”. As for `C[C@H]1CN([C@@H](C)CO)C(=O)c2c(c3ccccc3n2C)-c2ccccc2CO[C@H]1CN(C)C(=O)Nc1ccccc1`, the entry is “inactive”; as for `C[C@@H]1CN([C@H](C)CO)C(=O)c2cc(NS(C)(=O)=O)ccc2O[C@@H]1CN(C)C(=O)Nc1ccc(C(F)(F)F)cc1`, “inactive”. With `C[C@@H]1CCCCO[C@H](CN(C)C(=O)Nc2ccc(C(F)(F)F)cc2)[C@H](C)CN([C@H](C)CO)C(=O)c2cc(NS(=O)(=O)c3ccc(Cl)cc3)ccc2O1` the entry was “inactive”; with `C[C@H]1CN([C@@H](C)CO)C(=O)c2cc(NC(=O)C3CCCCC3)ccc2O[C@H]1CN(C)Cc1ccc(C(=O)Nc2ccccc2N)cc1`, “inactive”. Regarding `C[C@@H]1CN([C@@H](C)CO)C(=O)Cc2cc(NS(=O)(=O)c3ccc(F)cc3)ccc2O[C@@H]1CN(C)Cc1ccc(Oc2ccccc2)cc1`, the cytotoxicity call was “active”. With `COc1ccc(S(=O)(=O)N(C)C[C@@H]2OCCCC[C@@H](C)Oc3ccc(NC(=O)Nc4ccccc4)cc3C(=O)N([C@@H](C)CO)C[C@H]2C)cc1` the entry was “inactive”; with `C[C@H]1CN([C@@H](C)CO)C(=O)Cc2cc(NC(=O)Nc3ccc(C(F)(F)F)cc3)ccc2O[C@H]1CN(C)Cc1ccncc1`, “inactive”; with `O=C(Nc1cccc2cccnc12)[C@H]1[C@@H](c2ccc(Br)cc2)CC(=O)N1C(=O)OCc1ccccc1`, “inactive”. As for `O=[N+]([O-])c1cc(N(CCO)CCO)ccc1NCCO`, the entry is “inactive”; as for `C=CCC[C@@H](Cc1ccc(F)cc1)C(=O)OC[C@@H](NC(=O)[C@H](CC=C)CC(=O)N(CCO)Cc1ccccc1)c1ccccc1`, “inactive”. As for `Cc1n[nH]c(N/N=C/c2ccccn2)nc1=O`, the entry is “active”; as for `COc1ccc(CN(C)C[C@@H]2Oc3ccc(NC(=O)Nc4ccc(C(F)(F)F)cc4)cc3CC(=O)N([C@H](C)CO)C[C@H]2C)cc1`, “inactive”. For the compound `COc1ccc2c3c([nH]c2c1)[C@@H](CO)N(Cc1ccc(cc1)Cl)C[C@]13CCN(CC1)Cc1ccccc1`, the cytotoxicity call is “active”. As for `C[C@H]1CN([C@@H](C)CO)C(=O)c2cccc(NC(=O)Nc3ccc(C(F)(F)F)cc3)c2O[C@H]1CN(C)C(=O)Nc1cccc2ccccc12`, the entry is “inactive”; as for `C[C@H](CO)N1C[C@H](C)[C@@H](CN(C)C(=O)c2cc(Cl)cc(Cl)c2)OCc2ccccc2-c2c(n(C)c3ccccc23)C1=O`, “active”. As for `C[C@H]1CN([C@@H](C)CO)C(=O)Cc2cc(NC(=O)Nc3cccc4ccccc34)ccc2O[C@@H]1CN(C)C(=O)Nc1ccc(C(F)(F)F)cc1`, the entry is “inactive”; as for `C[C@@H]1CN([C@@H](C)CO)C(=O)c2cccc(NC(=O)Nc3ccccc3)c2O[C@@H]1CN(C)Cc1ccc(-c2ccccc2)cc1`, “active”; as for `COc1ccc(CN(C)C[C@@H]2OCCCC[C@@H](C)Oc3ccc(NC(=O)Nc4ccc(C(F)(F)F)cc4)cc3C(=O)N([C@H](C)CO)C[C@@H]2C)cc1`, “active”. With `C[C@@H]1CCCCO[C@H](CN(C)S(=O)(=O)c2cccs2)[C@H](C)CN([C@@H](C)CO)C(=O)c2cc(NC(=O)Nc3ccccc3)ccc2O1`, the cytotoxicity call is “inactive”. With `CNC(=O)c1c(F)cccc1Nc1nc(Nc2cc3c(cc2OC)CCN3C(=O)CN(C)C)nc2[nH]ccc12` the entry was “active”. As for `C[C@H](CO)N1C[C@H](C)[C@H](CN(C)C(=O)Nc2ccc3c(c2)OCO3)OCCCC[C@H](C)Oc2ccc(NC(=O)CCC(F)(F)F)cc2C1=O`, the entry is “inactive”; as for `O=C(C[C@H]1CC[C@@H]2[C@H](COC[C@H](O)CN2C(=O)c2ccccc2)O1)NCCCN1CCOCC1`, “inactive”; as for `O=C(C[C@H]1CC[C@H]2[C@@H](COC[C@@H](O)CN2C(=O)c2ccccc2F)O1)N1CCN(c2ccccc2)CC1`, “inactive”.

As for `C[C@@H]1CN([C@@H](C)CO)C(=O)c2cc(NC(=O)Nc3ccc(C(F)(F)F)cc3)ccc2O[C@@H]1CN(C)CC1CCCCC1`, the cytotoxicity call is “active”.

Take `COc1ccc(S(=O)(=O)N(C)C[C@H]2Oc3ccc(NS(=O)(=O)c4ccc(F)cc4)cc3CC(=O)N([C@@H](C)CO)C[C@@H]2C)cc1`: the cytotoxicity call was “inactive”. As for `CC(C)(C)c1cc(CCC(=O)OCC(COC(=O)CCc2cc(C(C)(C)C)c(O)c(C(C)(C)C)c2)(COC(=O)CCc2cc(C(C)(C)C)c(O)c(C(C)(C)C)c2)COC(=O)CCc2cc(C(C)(C)C)c(O)c(C(C)(C)C)c2)cc(C(C)(C)C)c1O`, the entry is “inactive”.

For the origin of these results see the antibiotic and cytotoxicity screens of Wong et al. (2023).
